Assays:
Assay in all cases: protein-binding microarray (PBM); PBM: ~300 nM protein, 6 mM HEPES pH 7.8, 80 mM KCl, 0.5 mM EDTA, 0.5 mM EGTA, 6% glycerol, 35 ng/ul poly-dIdC, 1% milk, 1 h, room temperature; Ap Aiptasia and Nv Nematostella (sea anemones) / Co Capsaspora / Aq Amphimedon (sponge) / Dm Drosophila / Hu human; RHD is the Rel homology domain; high values mean tight binding
Details in all cases: dsDNA, one strand shown
[1] = molecular target: T1, GST-Ap-NF-kB RHD (Exaiptasia pallida (Aiptasia), UniProt A0A913YAJ5 2-422)
T1 sequence: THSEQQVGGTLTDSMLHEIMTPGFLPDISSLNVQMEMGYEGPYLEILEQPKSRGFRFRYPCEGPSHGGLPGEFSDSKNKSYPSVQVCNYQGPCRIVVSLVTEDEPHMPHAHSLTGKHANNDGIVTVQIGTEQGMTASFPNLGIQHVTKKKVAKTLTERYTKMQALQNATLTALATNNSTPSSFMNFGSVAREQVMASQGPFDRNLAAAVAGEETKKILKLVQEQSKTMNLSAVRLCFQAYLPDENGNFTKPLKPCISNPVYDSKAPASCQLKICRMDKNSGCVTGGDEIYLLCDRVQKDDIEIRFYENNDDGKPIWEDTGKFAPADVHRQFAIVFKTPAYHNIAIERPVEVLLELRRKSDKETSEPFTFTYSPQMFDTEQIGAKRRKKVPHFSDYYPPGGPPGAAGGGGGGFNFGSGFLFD

[2] = molecular target: T2, GST-Nv-NF-kB (Cys allele) (Nematostella vectensis, UniProt E5G601 2-411)
T2 sequence: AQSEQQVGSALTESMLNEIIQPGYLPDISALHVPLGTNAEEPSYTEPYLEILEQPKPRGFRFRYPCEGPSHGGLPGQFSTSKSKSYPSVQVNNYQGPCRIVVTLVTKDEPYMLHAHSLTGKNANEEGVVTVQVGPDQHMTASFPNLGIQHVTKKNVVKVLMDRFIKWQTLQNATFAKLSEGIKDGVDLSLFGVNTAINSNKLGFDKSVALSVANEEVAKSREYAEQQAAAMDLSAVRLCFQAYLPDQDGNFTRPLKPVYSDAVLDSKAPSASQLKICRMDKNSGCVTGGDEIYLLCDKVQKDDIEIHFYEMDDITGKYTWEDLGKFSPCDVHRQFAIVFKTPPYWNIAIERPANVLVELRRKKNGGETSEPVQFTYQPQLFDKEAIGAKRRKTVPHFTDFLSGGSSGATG

[3] = molecular target: T3, GST-Co-NF-kB (Capsaspora owczarzaki, UniProt F1ARL5 200-546)
T3 sequence: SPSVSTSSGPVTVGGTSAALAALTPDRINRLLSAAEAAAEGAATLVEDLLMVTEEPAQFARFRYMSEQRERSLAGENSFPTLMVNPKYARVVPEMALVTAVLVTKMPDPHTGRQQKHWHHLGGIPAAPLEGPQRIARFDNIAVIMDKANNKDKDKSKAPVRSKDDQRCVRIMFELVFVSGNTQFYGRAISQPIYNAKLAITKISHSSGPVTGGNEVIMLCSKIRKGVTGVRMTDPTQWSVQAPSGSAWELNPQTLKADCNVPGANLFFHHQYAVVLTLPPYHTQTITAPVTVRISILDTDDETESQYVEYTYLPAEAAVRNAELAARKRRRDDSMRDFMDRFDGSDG

[4] = molecular target: T4, GST-Dm-Relish (Drosophila melanogaster, UniProt Q94527 99-473)
T4 sequence: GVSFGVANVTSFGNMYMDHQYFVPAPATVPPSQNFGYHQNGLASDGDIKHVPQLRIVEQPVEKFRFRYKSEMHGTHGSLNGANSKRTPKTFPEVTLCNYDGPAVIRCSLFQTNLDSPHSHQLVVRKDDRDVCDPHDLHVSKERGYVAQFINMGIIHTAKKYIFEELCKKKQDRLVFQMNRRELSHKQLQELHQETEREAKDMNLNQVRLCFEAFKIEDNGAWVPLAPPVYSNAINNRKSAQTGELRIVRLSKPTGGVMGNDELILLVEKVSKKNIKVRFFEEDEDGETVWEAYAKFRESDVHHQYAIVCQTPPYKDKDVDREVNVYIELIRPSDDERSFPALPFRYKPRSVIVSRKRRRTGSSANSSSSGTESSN

[5] = molecular target: T5, GST-Aq-NF-kB (Amphimedon queenslandica, UniProt A9Y5G7 2-389)
T5 sequence: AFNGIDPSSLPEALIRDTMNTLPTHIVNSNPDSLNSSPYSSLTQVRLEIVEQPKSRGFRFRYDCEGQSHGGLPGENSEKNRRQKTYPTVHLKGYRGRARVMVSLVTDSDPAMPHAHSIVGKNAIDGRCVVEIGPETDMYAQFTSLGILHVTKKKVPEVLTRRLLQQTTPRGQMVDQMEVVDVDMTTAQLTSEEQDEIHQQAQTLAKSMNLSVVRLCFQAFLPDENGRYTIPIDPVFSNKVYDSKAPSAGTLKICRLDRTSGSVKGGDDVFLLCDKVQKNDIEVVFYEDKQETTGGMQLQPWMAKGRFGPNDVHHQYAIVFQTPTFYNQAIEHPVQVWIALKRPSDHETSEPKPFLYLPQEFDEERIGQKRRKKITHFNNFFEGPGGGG

Sequence: CCGATTAACATCACCCGTTTCCCTGATGTTAATCGGGTCTTGATTCGCTTGACGCTGCTG
- binding signal [1]: 2.8 z-score
- binding signal [2]: 3.24 z-score
- binding signal [3]: 3.33 z-score
- binding signal [4]: 1.19 z-score
- binding signal [5]: 3.03 z-score

Sequence: CCGATTAACATCAAGTATTCCCATGATGTTAATCGGGTCTTGATTCGCTTGACGCTGCTG
- binding signal [1]: 2.44 z-score
- binding signal [2]: 2.26 z-score
- binding signal [3]: 3.57 z-score
- binding signal [4]: 2 z-score
- binding signal [5]: 1.85 z-score

Sequence: CCGATTAACATCAACGGGAATTCTGATGTTAATCGGGTCTTGATTCGCTTGACGCTGCTG
- binding signal [1]: 4.32 z-score
- binding signal [2]: 5.7 z-score
- binding signal [3]: 3.23 z-score
- binding signal [4]: 4.15 z-score
- binding signal [5]: 4.74 z-score

Sequence: CCGATTAACATCAGAACTTCCCATGATGTTAATCGGGTCTTGATTCGCTTGACGCTGCTG
- binding signal [1]: 2.63 z-score
- binding signal [2]: 2.58 z-score
- binding signal [3]: 1.5 z-score
- binding signal [4]: 3.3 z-score
- binding signal [5]: 2.91 z-score

Sequence: CCGATTAACATCAAGGGGGGTGGTGATGTTAATCGGGTCTTGATTCGCTTGACGCTGCTG
- binding signal [1]: 3.51 z-score
- binding signal [2]: 3.67 z-score
- binding signal [3]: 3.06 z-score
- binding signal [4]: 4.12 z-score
- binding signal [5]: 4.15 z-score

Sequence: CCGATTAACATCAGGGGGGTACATGATGTTAATCGGGTCTTGATTCGCTTGACGCTGCTG
- binding signal [1]: 5.31 z-score
- binding signal [2]: 2.52 z-score
- binding signal [3]: 5.22 z-score
- binding signal [4]: 4.13 z-score
- binding signal [5]: 3.31 z-score

Sequence: CCGATTAACATCAATTACCCCCCTGATGTTAATCGGGTCTTGATTCGCTTGACGCTGCTG
- binding signal [1]: 5.96 z-score
- binding signal [2]: 4.69 z-score
- binding signal [3]: 6.96 z-score
- binding signal [4]: 4.49 z-score
- binding signal [5]: 5.14 z-score

Sequence: CCGATTAACATCACAAAAATCCCTGATGTTAATCGGGTCTTGATTCGCTTGACGCTGCTG
- binding signal [1]: 5.86 z-score
- binding signal [2]: 6.11 z-score
- binding signal [3]: 2.59 z-score
- binding signal [4]: 8.17 z-score
- binding signal [5]: 6.23 z-score

Sequence: CCGATTAACATCAAGGGGGAGGGTGATGTTAATCGGGTCTTGATTCGCTTGACGCTGCTG
- binding signal [1]: 4.24 z-score
- binding signal [2]: 3.46 z-score
- binding signal [3]: 4.4 z-score
- binding signal [4]: 3.15 z-score
- binding signal [5]: 4.42 z-score

Sequence: CCGATTAACATCAGGGAATCAGATGATGTTAATCGGGTCTTGATTCGCTTGACGCTGCTG
- binding signal [1]: 1.26 z-score
- binding signal [2]: 1.61 z-score
- binding signal [3]: 1.68 z-score
- binding signal [5]: 1.84 z-score

Sequence: CCGATTAACATCAGGGGGTAATATGATGTTAATCGGGTCTTGATTCGCTTGACGCTGCTG
- binding signal [1]: 4.99 z-score
- binding signal [2]: 4.47 z-score
- binding signal [3]: 6.77 z-score
- binding signal [4]: 2.66 z-score
- binding signal [5]: 4.45 z-score

Sequence: CCGATTAACATCAGGGGGATCACTGATGTTAATCGGGTCTTGATTCGCTTGACGCTGCTG
- binding signal [1]: 5.55 z-score
- binding signal [2]: 4.61 z-score
- binding signal [3]: 5.17 z-score
- binding signal [4]: 9.4 z-score
- binding signal [5]: 5.38 z-score

Sequence: CCGATTAACATCAATCTACCCCCTGATGTTAATCGGGTCTTGATTCGCTTGACGCTGCTG
- binding signal [1]: 4.86 z-score
- binding signal [2]: 3.1 z-score
- binding signal [3]: 7.41 z-score
- binding signal [4]: 2.3 z-score
- binding signal [5]: 3.68 z-score

Sequence: CCGATTAACATCATCCCCCCCCATGATGTTAATCGGGTCTTGATTCGCTTGACGCTGCTG
- binding signal [1]: 6.69 z-score
- binding signal [2]: 4.12 z-score
- binding signal [3]: 7.34 z-score
- binding signal [4]: 4.5 z-score
- binding signal [5]: 5.38 z-score

Sequence: CCGATTAACATCAGGGGAGAATATGATGTTAATCGGGTCTTGATTCGCTTGACGCTGCTG
- binding signal [1]: 4.99 z-score
- binding signal [2]: 5.42 z-score
- binding signal [3]: 7.41 z-score
- binding signal [4]: 1.73 z-score
- binding signal [5]: 3.83 z-score

Sequence: CCGATTAACATCAGGGAATATAATGATGTTAATCGGGTCTTGATTCGCTTGACGCTGCTG
- binding signal [1]: 3.2 z-score
- binding signal [2]: 3.59 z-score
- binding signal [3]: 3.13 z-score
- binding signal [4]: 1.66 z-score
- binding signal [5]: 3.14 z-score

Sequence: CCGATTAACATCAAGTACCCCCCTGATGTTAATCGGGTCTTGATTCGCTTGACGCTGCTG
- binding signal [1]: 5.57 z-score
- binding signal [2]: 3.68 z-score
- binding signal [3]: 4.81 z-score
- binding signal [4]: 4.13 z-score
- binding signal [5]: 3.99 z-score

Sequence: CCGATTAACATCACAGTACCCCCTGATGTTAATCGGGTCTTGATTCGCTTGACGCTGCTG
- binding signal [1]: 5.34 z-score
- binding signal [2]: 2.85 z-score
- binding signal [3]: 3.67 z-score
- binding signal [4]: 1.94 z-score
- binding signal [5]: 2.91 z-score

Sequence: CCGATTAACATCAGGGGGTGTAATGATGTTAATCGGGTCTTGATTCGCTTGACGCTGCTG
- binding signal [1]: 3.57 z-score
- binding signal [2]: 3.16 z-score
- binding signal [3]: 3.87 z-score
- binding signal [4]: 3.25 z-score
- binding signal [5]: 3.21 z-score

Sequence: CCGATTAACATCAGGACGTTCCCTGATGTTAATCGGGTCTTGATTCGCTTGACGCTGCTG
- binding signal [1]: 2.27 z-score
- binding signal [2]: 2.22 z-score
- binding signal [3]: 1.01 z-score
- binding signal [4]: 1.51 z-score
- binding signal [5]: 5.14 z-score

Sequence: CCGATTAACATCAGAGTCCCCCCTGATGTTAATCGGGTCTTGATTCGCTTGACGCTGCTG
- binding signal [1]: 5.97 z-score
- binding signal [2]: 5.02 z-score
- binding signal [3]: 7.33 z-score
- binding signal [4]: 5.14 z-score
- binding signal [5]: 4.89 z-score

Sequence: CCGATTAACATCAGGGGGTTAGATGATGTTAATCGGGTCTTGATTCGCTTGACGCTGCTG
- binding signal [1]: 3.78 z-score
- binding signal [2]: 2.99 z-score
- binding signal [3]: 1.94 z-score
- binding signal [4]: 4.34 z-score
- binding signal [5]: 3.58 z-score

Sequence: CCGATTAACATCAAAATTCCCATTGATGTTAATCGGGTCTTGATTCGCTTGACGCTGCTG
- binding signal [1]: 3.68 z-score
- binding signal [2]: 6.03 z-score
- binding signal [3]: 3.56 z-score
- binding signal [4]: 6.03 z-score
- binding signal [5]: 4.99 z-score

Sequence: CCGATTAACATCAAGAATTCCCATGATGTTAATCGGGTCTTGATTCGCTTGACGCTGCTG
- binding signal [1]: 4.1 z-score
- binding signal [2]: 5.41 z-score
- binding signal [3]: 3.48 z-score
- binding signal [4]: 4.5 z-score
- binding signal [5]: 4.33 z-score

Sequence: CCGATTAACATCAAAAATCCCATTGATGTTAATCGGGTCTTGATTCGCTTGACGCTGCTG
- binding signal [1]: 3.2 z-score
- binding signal [2]: 3.67 z-score
- binding signal [3]: 1.08 z-score
- binding signal [4]: 7.97 z-score
- binding signal [5]: 3.96 z-score

Sequence: CCGATTAACATCACGGGAATCCCTGATGTTAATCGGGTCTTGATTCGCTTGACGCTGCTG
- binding signal [1]: 6.64 z-score
- binding signal [2]: 5.96 z-score
- binding signal [3]: 3.81 z-score
- binding signal [4]: 10.1 z-score
- binding signal [5]: 7.15 z-score

Sequence: CCGATTAACATCACGGGACTCCCTGATGTTAATCGGGTCTTGATTCGCTTGACGCTGCTG
- binding signal [1]: 5.53 z-score
- binding signal [2]: 4.06 z-score
- binding signal [3]: 1.53 z-score
- binding signal [4]: 8.72 z-score
- binding signal [5]: 5 z-score

Sequence: CCGATTAACATCAGGCATTCCCATGATGTTAATCGGGTCTTGATTCGCTTGACGCTGCTG
- binding signal [1]: 1.57 z-score
- binding signal [2]: 2 z-score
- binding signal [3]: 1.54 z-score
- binding signal [4]: 3.64 z-score
- binding signal [5]: 2.75 z-score
